Results on ten compounds are retold here after PubChem BioAssay (NCI).

The nature of test [1]: NCI Yeast Anticancer Drug Screen. Data for the rad50 strain (AID 155).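 Further: 0% = growth of vehicle-only cultures of the same strain.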 Particulars: S. cerevisiae rad50 strain growth inhibition, stronger effect = higher value. In a few lines:
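Cells are treated with compound, grown, and their growth is then scored against vehicle-only cultures of the same repair-deficient yeast strain.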

Test [2] in a line: NCI Yeast Anticancer Drug Screen. Data for the mec2-1 strain (AID 157). The conditions noted are these: S. cerevisiae mec2-1 strain, stronger effect = higher value. The essentials:
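Compounds were applied to mec2-1 yeast cells. Their growth was then compared with that of vehicle-treated cultures to give growth inhibition.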

Test [3] is described as follows: NCI Yeast Anticancer Drug Screen. Data for the sgs1 mgt1 strain (AID 161).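 Further: 0% = growth of cultures given vehicle only.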 The conditions noted are these: S. cerevisiae sgs1 mgt1 strain, stronger effect = higher value. In a few lines:
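This yeast growth screen uses a strain with defined DNA-repair lesions; compound-treated growth is compared with vehicle-treated growth.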

Test [4] in a line: NCI Yeast Anticancer Drug Screen. Data for the cln2 rad14 strain (AID 165).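 Further: 0% = growth equal to vehicle treated cultures.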 Particulars: S. cerevisiae cln2 rad14 strain, stronger effect = higher value. In a few lines: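 Strain: cln2 rad14 yeast, altered in cell cycle control and DNA damage repair. Read-out: growth inhibition vs vehicle.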
Test [5] is described as follows: NCI Yeast Anticancer Drug Screen. Data for the bub3 strain (AID 167). The conditions noted are these: S. cerevisiae bub3 mutant strain, stronger effect = higher value. In a few lines:
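Part of a panel of yeast mutants defective in DNA damage repair or cell cycle regulation. Each strain is grown with compound, and inhibition is calculated relative to solvent-treated cultures.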

Test [6] in a line: NCI Yeast Anticancer Drug Screen. Data for the mlh1 rad18 strain (AID 175). The conditions noted are these: S. cerevisiae mlh1 rad18 strain growth inhibition, stronger effect = higher value. The essentials:
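A repair-deficient yeast strain is exposed to test compound, and growth is scored relative to vehicle-treated controls.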

[7] abbreviates: at 5.0 µM (retest, dose inferred, filed as 0.5).
The mark [8] stands for this setting: at 50.0 µM (retest, dose inferred, filed as 5.0).

SMILES strings stand for the structures. About 79,000 compounds went through this panel and 15% of them were active in at least one assay; those are over-represented in the sample as a whole. Values without a mark were called inactive. Active and inactive are the calls of the source. No stated cut-off is given here; in the data, active means growth inhibition above about 70%; inactive means the rest.

Take `COc1ccc(-c2[nH]c(-c3ccc(OC)cc3)c(-c3ccccn3)c2-c2ccccn2)cc1`: the growth inhibition is -4% in test [1] (setting [7]); 16% in test [1] (setting [8]); 80.7% (active) in test [1] (at 50.0 µM); -16% in test [2] (setting [7]); 18% in test [2] (setting [8]); 91.7% (active) in test [2] (at 50.0 µM). Moreover, the growth inhibition is 0% in test [3] (setting [7]); 25% in test [3] (setting [8]); 95.4% (active) in test [3] (at 50.0 µM); 7% in test [4] (setting [7]); 27% in test [4] (setting [8]); 69.5% in test [4] (at 50.0 µM). Moreover, the growth inhibition was 4% in test [5] (setting [7]); -7% in test [5] (setting [8]); 83.5% (active) in test [5] (at 50.0 µM); -19% in test [6] (setting [7]); 11% in test [6] (setting [8]); 94.7% (active) in test [6] (at 50.0 µM).

`CCC[C@H]1[C@H](CCC)[C@@]2(OC(=O)C3=C2CCC=C3)[C@]12OC(=O)C1=C2CCC=C1`: the growth inhibition in test [1] (setting [7]) is -2%; in test [1] (setting [8]) it was 98% (active); in test [1] (at 50.0 µM) it was 87.8% (active); in test [2] (setting [7]) it was 2%; in test [2] (setting [8]), 99% (active); in test [2] (at 50.0 µM), 87.4% (active). Besides, the growth inhibition in test [3] (setting [7]) was 3%; in test [3] (setting [8]) it was 98% (active); in test [3] (at 50.0 µM), 92% (active); in test [4] (setting [7]), -7%; in test [4] (setting [8]) it was 99% (active); in test [4] (at 50.0 µM) it was 91.7% (active). Moreover, the growth inhibition in test [5] (setting [7]) is 2%; in test [5] (setting [8]), 98% (active); in test [5] (at 50.0 µM) it was 89% (active); in test [6] (setting [7]), 1%; in test [6] (setting [8]), 98% (active); in test [6] (at 50.0 µM), 89.8% (active).

Turning to `Cc1ccc(S(=O)(=O)N/N=C/Cc2ccccc2)cc1`, the growth inhibition was 2% in test [1] (setting [7]); 96% (active) in test [1] (setting [8]); 87.5% (active) in test [1] (at 50.0 µM); -13% in test [2] (setting [7]); 98% (active) in test [2] (setting [8]); 7% in test [2] (at 50.0 µM). For the same compound, the growth inhibition was 3% in test [3] (setting [7]); 98% (active) in test [3] (setting [8]); 79.8% (active) in test [3] (at 50.0 µM); -3% in test [4] (setting [7]); 95% (active) in test [4] (setting [8]); 11.6% in test [4] (at 50.0 µM). For the same compound, the growth inhibition in test [5] (setting [7]) was -5%; in test [5] (setting [8]), 97% (active); in test [5] (at 50.0 µM), 12.1%; in test [6] (setting [7]) it was 28%; in test [6] (setting [8]), 98% (active); in test [6] (at 50.0 µM) it was 85.3% (active).

With `O=C1C2C3C=CC(C3)C2C(=O)C2C3C=CC(C3)C12` (stereo not given), the growth inhibition in test [1] (setting [7]) is 70% (active); in test [1] (setting [8]), 96% (active); in test [1] (at 50.0 µM), 98.6% (active); in test [2] (setting [7]), 58%; in test [2] (setting [8]), 98% (active); in test [2] (at 50.0 µM) it was 99.3% (active). The growth inhibition in test [3] (setting [7]) was 65%; in test [3] (setting [8]), 99% (active); in test [3] (at 50.0 µM), 99% (active); in test [4] (setting [7]), 23%; in test [4] (setting [8]) it was 95% (active); in test [4] (at 50.0 µM), 88% (active). Also, the growth inhibition in test [5] (setting [7]) is 53%; in test [5] (setting [8]), 96% (active); in test [5] (at 50.0 µM) it was 98.9% (active); in test [6] (setting [7]) it was 60%; in test [6] (setting [8]), 98% (active); in test [6] (at 50.0 µM), 99.2% (active).

As to `O=C(Cc1ccccc1)NNc1nc(NNC(=O)c2ccncc2)nc(Nc2ccccc2)n1`, the growth inhibition in test [1] (setting [7]) was 11%; in test [1] (setting [8]), 18%; in test [1] (at 50.0 µM), 26%; in test [2] (setting [7]), -9%; in test [2] (setting [8]), 11%; in test [2] (at 50.0 µM), 10.4%. The growth inhibition in test [3] (setting [7]) was 12%; in test [3] (setting [8]), 11%; in test [3] (at 50.0 µM), 33.3%; in test [4] (setting [7]), -10%; in test [4] (setting [8]) it was 21%; in test [4] (at 50.0 µM), -2.6%. In addition, the growth inhibition in test [5] (setting [7]) is -10%; in test [5] (setting [8]), 19%; in test [5] (at 50.0 µM), 36.6%; in test [6] (setting [7]), 13%; in test [6] (setting [8]) it was 25%; in test [6] (at 50.0 µM), 51.1%.

Turning to `C/C(=N/NC(N)=S)C(CN(C)C)C(C1=C(O)c2ccccc2OC1)c1ccccc1` (stereo not given), the growth inhibition was 8% in test [1] (setting [7]); 8% in test [1] (setting [8]); 68% in test [1] (at 50.0 µM); 2% in test [2] (setting [7]); 2% in test [2] (setting [8]); 52.5% in test [2] (at 50.0 µM). Further, the growth inhibition was 4% in test [3] (setting [7]); 4% in test [3] (setting [8]); 78.3% (active) in test [3] (at 50.0 µM); -1% in test [4] (setting [7]); -1% in test [4] (setting [8]); 65.8% in test [4] (at 50.0 µM). The growth inhibition was 12% in test [5] (setting [7]); 12% in test [5] (setting [8]); 65.2% in test [5] (at 50.0 µM); 0% in test [6] (setting [7]); 0% in test [6] (setting [8]); 66.8% in test [6] (at 50.0 µM).

For the compound `O=C(Nc1ccc(Cl)c(Cl)c1Cl)Oc1c(Cl)c(Cl)c(Cl)c(Cl)c1Cl`, the growth inhibition in test [1] (setting [7]) was 25%; in test [1] (setting [8]), 97% (active); in test [1] (at 50.0 µM), 99.5% (active); in test [2] (setting [7]), 36%; in test [2] (setting [8]) it was 100% (active); in test [2] (at 50.0 µM), 99.6% (active). The growth inhibition in test [3] (setting [7]) is 43%; in test [3] (setting [8]), 99% (active); in test [3] (at 50.0 µM) it was 99.6% (active); in test [4] (setting [7]) it was 13%; in test [4] (setting [8]) it was 99% (active); in test [4] (at 50.0 µM), 99.2% (active). For the same compound, the growth inhibition in test [5] (setting [7]) is 10%; in test [5] (setting [8]), 99% (active); in test [5] (at 50.0 µM), 98.5% (active); in test [6] (setting [7]) it was 20%; in test [6] (setting [8]), 99% (active); in test [6] (at 50.0 µM), 99.5% (active).

As to `CCOC(=O)/N=C(\N)SCc1ccccc1`, the growth inhibition in test [1] (setting [7]) is 21%; in test [1] (setting [8]), 3%; in test [1] (at 50.0 µM), 10.9%; in test [2] (setting [7]), -4%; in test [2] (setting [8]) it was -6%; in test [2] (at 50.0 µM), 1.05%. The growth inhibition was 13% in test [3] (setting [7]); -8% in test [3] (setting [8]); -12.8% in test [3] (at 50.0 µM); -7% in test [4] (setting [7]); -8% in test [4] (setting [8]); -6.25% in test [4] (at 50.0 µM). The growth inhibition is 0% in test [5] (setting [7]); -7% in test [5] (setting [8]); 49.5% in test [5] (at 50.0 µM); -3% in test [6] (setting [7]); -2% in test [6] (setting [8]); -5.95% in test [6] (at 50.0 µM).

In the case of `CCc1nc(N)nc(N)c1-c1ccc(NCCc2ccccc2)c([N+](=O)[O-])c1`, the growth inhibition was 13% in test [1] (setting [7]); 16% in test [1] (setting [8]); 25.9% in test [1] (at 50.0 µM); 9% in test [2] (setting [7]); 8% in test [2] (setting [8]); -2.75% in test [2] (at 50.0 µM). The growth inhibition in test [3] (setting [7]) was 17%; in test [3] (setting [8]) it was 19%; in test [3] (at 50.0 µM), 5.15%; in test [4] (setting [7]) it was 7%; in test [4] (setting [8]), 6%; in test [4] (at 50.0 µM), 9.75%. Also, the growth inhibition in test [5] (setting [7]) is 13%; in test [5] (setting [8]), 15%; in test [5] (at 50.0 µM), 14.4%; in test [6] (setting [7]) it was 7%; in test [6] (setting [8]), 19%; in test [6] (at 50.0 µM), 24.9%.

As to `COc1ccc(N=NN2CCCC2)cc1`, the growth inhibition is 35% in test [1] (setting [7]); 42% in test [1] (setting [8]); 89.7% (active) in test [1] (at 50.0 µM); 25% in test [2] (setting [7]); 27% in test [2] (setting [8]); 92.5% (active) in test [2] (at 50.0 µM). In addition, the growth inhibition in test [3] (setting [7]) is 45%; in test [3] (setting [8]), 52%; in test [3] (at 50.0 µM), 86.3% (active); in test [4] (setting [7]) it was 46%; in test [4] (setting [8]) it was 56%; in test [4] (at 50.0 µM), 89.7% (active). The growth inhibition in test [5] (setting [7]) was 49%; in test [5] (setting [8]) it was 50%; in test [5] (at 50.0 µM), 90.5% (active); in test [6] (setting [7]) it was 14%; in test [6] (setting [8]), 33%; in test [6] (at 50.0 µM) it was 91.2% (active).
